Experimental data as given in PubChem BioAssay (EPA / NIEHS).
Records with an inconclusive call do not appear. Activity calls are given as the source filed them. How the source made its calls, unless noted: active means hit-call score of the fitted dose curve at least 0.9, where 1 is the maximum; inactive means score below 0.9.

Columns and labels:
[1] = CCTE_Padilla_ZF_Score.General: CCTE's 144 Hour Post-fertilization zebrafish Assay Score for General Malformation, Padilla Lab (AID 2284411)
In short: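 Malformation, death and hatching were scored at 6 dpf by two blinded observers under a stereo microscope. Embryos were dosed singly from 6-8 hpf in sealed plates of 10% Hanks' at 26C and rinsed on 5 dpf; DMSO baseline.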

TTR (gene 7276) = experiment: CCTE_GLTED_hTTR_0.125uM: CCTE's human Transthyretin (hTTR) Inhibition Assay, with 0.125uM TTR, Great Lakes Toxicology and Ecology Division (GLTED) Lab (AID 2284431);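 further: hits lower the fluorescence signal relative to DMSO baseline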
In short: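 TTR 0.125uM + test chemical, 2 h; ANSA probe displacement; ex 380/em 475 fluorescence; signal loss vs DMSO control.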

[2] = CCTE_Padilla_ZF_Score.Position: CCTE's 144 Hour Post-fertilization zebrafish Assay Score for Position, Padilla Lab (AID 2284409)
In short: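 Wild-type zebrafish embryos (with chorions) exposed singly from 6–8 hpf in sealed wells of Hanks' solution at 26C, rinsed at 5 dpf. At 6 dpf, blinded assessors scored abnormal water-column position by brightfield stereomicroscopy, relative to DMSO.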

[3] = CCTE_Padilla_ZF_Score.Living: CCTE's 144 Hour Post-fertilization zebrafish Assay Score for Viability, Padilla Lab (AID 2284410);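 further: larval death at 6 dpf judged by absent heartbeat or coagulation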
In short: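 Mortality at 6 dpf, judged as absent heartbeat or coagulation by two blinded observers, after sealed static exposure beginning at 6–8 hpf at 26C. Larvae were rinsed free of chemical at 5 dpf, and activity was fitted relative to DMSO.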

[4] = CCTE_Padilla_ZF_Score.Tail: CCTE's 144 Hour Post-fertilization zebrafish Assay Score for Tail Malformation, Padilla Lab (AID 2284414)
In short: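 Tail malformations were scored at 6 dpf by two blinded assessors under a stereo microscope. Chorionated embryos had been exposed from 6-8 hpf in sealed wells of 10% Hanks' at 26 C, then rinsed free of chemical at 5 dpf.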

[5] = CCTE_Padilla_ZF_Score.Blood_pooling: CCTE's 144 Hour Post-fertilization zebrafish Assay Score for Blood Pooling, Padilla Lab (AID 2284415)
In short: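 Blood pooling was scored at 6 dpf under a stereo microscope by two blinded assessors, fitted upward against DMSO. Single embryos were dosed at 6–8 hpf in 10% Hanks', kept sealed at 26C (14:10 h cycle) and rinsed at 5 dpf.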

[6] = CCTE_Padilla_ZF_Score.Any: CCTE's 144 Hour Post-fertilization zebrafish Assay Score for Any Mortality or Malformation, Padilla Lab (AID 2284416)
In short: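 Wild-type zebrafish embryos with chorions, one per well in 10% Hanks' from 6–8 hpf, dosed in sealed plates at 26 C, 14:10 h light:dark; rinsed at 5 dpf; blinded scoring at 6 dpf for death or malformation, versus DMSO.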

[7] = system: SRY-box transcription factor 17 (SOX17) Protein Expression, Deisenroth Lab, SOX17 (gene 64321); experiment: CCTE_Deisenroth_DEVTOX-GLR_Endo_SOX17: CCTE's DevTox GLR-Endo Assay Evaluation of SRY-box transcription factor 17 (SOX17) Protein Expression, Deisenroth Lab (AID 2284413)
In short: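 Fluorescent microscopy of a SOX17 reporter in RUES2-GLR pluripotent cells scored endoderm differentiation after 48 h and two 24-h-spaced exposures. Values are percent change in SOX17+ population against 0.2% DMSO, n=4 experimental replicates.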

[8] = system: Brachyury (BRA) Protein Expression, TBXT (gene 6862); experiment: CCTE_Deisenroth_DEVTOX-GLR_Endo_BRA: CCTE's DevTox GLR-Endo Assay Evaluation of Brachyury (BRA) Protein Expression, Deisenroth Lab (AID 2284417)
In short: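 Endpoint is the fraction of BRA reporter-positive cells over total nuclei, corrected by subtracting the 0.2% DMSO value. Chemicals (1 nM - 200 uM, 10 points) were dosed twice during 48 h differentiation of RUES2-GLR cells, read by imaging.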

[9] = CCTE_Deisenroth_DEVTOX-GLR_Endo_CellCount: Viability Assessment in CCTE's DevTox GLR-Endo Assay, Deisenroth Lab (AID 2284420)
In short: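 Nuclei counted by fluorescence microscopy as a surrogate for cell number, expressed as percent change relative to 0.2% DMSO control. Human RUES2-GLR cells, 48 h differentiation, dosed twice; 1 nM - 200 uM series.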

[10] = system: SRY-box transcription factor 17 (SOX17) Protein Expression, Deisenroth Lab, SOX17 (gene 64321); experiment: CCTE_Deisenroth_DEVTOX-GLR_Pluri_SOX17: CCTE's DevTox GLR-Pluri Assay Evaluation of SRY-box transcription factor 17 (SOX17) Protein Expression, Deisenroth Lab (AID 2284427; active means hit-call score of the fitted dose curve at least 0.9, where 1 is the maximum)
In short: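 Readout: percent SOX17+ cells (SOX17+ count/cell count) by high-content imaging of an inducible fluorescent reporter, corrected for 0.2% DMSO solvent control. RUES2-GLR cells, 48 h differentiation, dosed twice at 24 h intervals, 1 nM - 200 uM.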

[11] = system: SRY-box transcription factor 2 (SOX2) Protein Expression, Deisenroth Lab, SOX2 (gene 6657); experiment: CCTE_Deisenroth_DEVTOX-GLR_Pluri_SOX2: CCTE's DevTox GLR-Pluri Assay Evaluation of SRY-box transcription factor 2 (SOX2) Protein Expression, Deisenroth Lab (AID 2284428)
In short: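 RUES2-GLR (human pluripotent), 48 h post-dosing, 2 exposures q24h, 1 nM–200 uM 10-pt. Fixed, nuclear dye, high-content imaging 5 fields/well. Endpoint: % SOX2+ cells (SOX2+/total count) vs 0.2% DMSO; n≥4.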

[12] = system: Brachyury (BRA) Protein Expression, Deisenroth Lab, TBXT (gene 6862); experiment: CCTE_Deisenroth_DEVTOX-GLR_Pluri_BRA: CCTE's DevTox GLR-Pluri Assay Evaluation of Brachyury (BRA) Protein Expression, Deisenroth Lab (AID 2284429; active means hit-call score of the fitted dose curve at least 0.9, where 1 is the maximum)
In short: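 Mesoderm readout after 48 h differentiation of human RUES2-GLR cells, dosed twice (24-h intervals) at 1 nM - 200 uM. BRA+ frequency from fluorescence imaging of fixed, nuclear-stained cells, DMSO-corrected.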

[13] = CCTE_Deisenroth_DEVTOX-GLR_Pluri_CellCount: Viability Assessment in CCTE's DevTox GLR-Pluri Assay Evaluation of Total Cell Counts, Deisenroth Lab (AID 2284430)
In short: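 Cytotoxicity readout: fluorescent nuclei counts by high-content imaging, expressed as percent change relative to 0.2% DMSO. Human RUES2-GLR pluripotent line differentiated 48 h, dosed twice at 24-h intervals across 1 nM - 200 uM (10 points).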

Measured: AC50

Nc1ccc([N+](=O)[O-])cc1Cl
inactive: [1]

CC(C)Nc1ccc(Nc2ccccc2)cc1
active: [1] 2.6 µM

CCCCCCCc1ccc(O)cc1
active: TTR (gene 7276) 0.736 µM

OCC(F)(F)OC(F)(F)C(F)(F)OC(F)(F)C(F)(F)OC(F)(F)CO
active: [3] 32.1 µM
inactive: [2] | [1] | [4] | [5] | [6]

CC(O)C(F)(F)C(F)(F)F (stereo not given)
inactive: [2] | [3] | [1] | [4] | [5] | [6]

OCC(F)(F)OC(F)(F)C(F)(F)OC(F)(F)C(F)(F)OC(F)(F)F
inactive: [5]
active: [2] 34.4 µM | [3] 88.8 µM | [1] 16.2 µM | [4] 20.2 µM | [6] 27.5 µM

O=C(O)C(F)(F)OC(F)(F)C(F)(F)OC(F)(F)C(=O)O
inactive: [2] | [3] | [1] | [4] | [5] | [6]

CO/N=C(/C(=O)OC)c1ccccc1COc1ccccc1C
active: TTR (gene 7276) 3.22 µM

OCC(F)(F)OC(F)(F)C(F)(F)OC(F)(F)CO
inactive: [2] | [3] | [1] | [4] | [5] | [6]

CCOP(=S)(OCC)SCS(=O)(=O)CC
active: [1] 65.2 µM

CCOP(=S)(OCC)SCSc1ccc(Cl)cc1
active: [1] 8.15 µM

O=C(O)C=CC(F)(C(F)(F)F)C(F)(F)F
inactive: [2] | [3] | [1] | [4] | [5] | [6]

O=C(O)C(F)(F)C(F)(F)C(=O)O
inactive: [2] | [3] | [1] | [4] | [5] | [6]

O=P(OCC(Br)CBr)(OCC(Br)CBr)OCC(Br)CBr (stereo not given)
active: [1] 2.01 µM

CCCCc1ccc(O)cc1
active: TTR (gene 7276) 6.48 µM

FC(F)(F)C(F)(C(F)(F)F)C(F)(F)C(F)(F)CC1CO1 (stereo not given)
inactive: [2] | [3] | [1] | [4] | [5] | [6]

O=P1(N(CCCl)CCCl)NCCCO1 (stereo not given)
inactive: [7] | [8] | [9] | [10] | [11] | [12] | [13]

c1ccc2c(c1)sc1ccccc12
inactive: [1]

CCC(C)(C)c1ccc(O)cc1
active: TTR (gene 7276) 14.4 µM
